Six1-Eya2 blk = inhibitors of human Six1/Eya2 interaction; AlphaScreen GST-Six1/His-Eya2 binding, biochemical; stronger effect = lower value; activity change, % (no concentration beside the values); actives 0.56% (n = 360,000); AID 651725; in the data active means activity change below about -65%; inconclusive means mostly about -30% to -63%; further: on the % scale 0 is the no-effect control and ±100 the full control effect
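AlphaScreen with GST-Six1 and His-Eya2 (5X mix: 250 nM and 500 nM), glutathione donor and nickel acceptor beads; buffer 50 mM Tris pH 8.0, 300 mM NaCl, 1 mM TCEP; 1 h at 37 C in the dark.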
HP1b chromo inh = inhibitors of HP1-beta chromodomain binding to methylated histone tails | AlphaScreen HP1-beta / biotin-H3K9me3 peptide binding | Potency, µM (top dose mostly 114 µM), without a hit: top-dose activity change, negative = inhibition, usual class: inhibitors | actives 0.56% (n = 390,000) | AID 540317; further: potency means the concentration at half of the fitted maximal effect; nearly all actives have a fitted effect of over 70% in size
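HP1-beta protein (50 nM final) preincubated 30 min at room temperature with biotinylated H3(1-18)K9me3 peptide (50 nM) in PBS pH 7.4, 0.01% Tween-20, then compound added for 30 min. AlphaScreen streptavidin donor/nickel chelate acceptor beads (10 ug/mL final), 30 min dark, luminescence read.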
JMJD2A Tudor inh = blocks the human JMJD2A Tudor domain. O75164. AlphaScreen JMJD2A-Tudor / H3K4me3 peptide binding. Potency, µM (titrated, usually from 114 µM), for the others: at the top dose activity change, negative = inhibition, actives largely listed as inhibitors. actives 4.4% (n = 390,000). AID 504339; further: potency means the concentration at half of the fitted maximal effect; on the % scale 0 is the no-effect control and ±100 the full control effect; nearly all actives have a fitted effect of over 50% in size
BAZ2B block = blocks human BAZ2B. Q9UIF8. AlphaScreen BAZ2B-H3K14Ac peptide displacement. Potency, µM (series often up to 114 µM), for the others: at the top dose activity change, negative = inhibition, usual class: inhibitors. actives 4.4% (n = 360,000). AID 504333; further: potency means the concentration at half of the fitted maximal effect; on the % scale 0 is the no-effect control and ±100 the full control effect; nearly all actives have a fitted effect of over 60% in size
Target sequence (Q9UIF8 whole entry, looked up): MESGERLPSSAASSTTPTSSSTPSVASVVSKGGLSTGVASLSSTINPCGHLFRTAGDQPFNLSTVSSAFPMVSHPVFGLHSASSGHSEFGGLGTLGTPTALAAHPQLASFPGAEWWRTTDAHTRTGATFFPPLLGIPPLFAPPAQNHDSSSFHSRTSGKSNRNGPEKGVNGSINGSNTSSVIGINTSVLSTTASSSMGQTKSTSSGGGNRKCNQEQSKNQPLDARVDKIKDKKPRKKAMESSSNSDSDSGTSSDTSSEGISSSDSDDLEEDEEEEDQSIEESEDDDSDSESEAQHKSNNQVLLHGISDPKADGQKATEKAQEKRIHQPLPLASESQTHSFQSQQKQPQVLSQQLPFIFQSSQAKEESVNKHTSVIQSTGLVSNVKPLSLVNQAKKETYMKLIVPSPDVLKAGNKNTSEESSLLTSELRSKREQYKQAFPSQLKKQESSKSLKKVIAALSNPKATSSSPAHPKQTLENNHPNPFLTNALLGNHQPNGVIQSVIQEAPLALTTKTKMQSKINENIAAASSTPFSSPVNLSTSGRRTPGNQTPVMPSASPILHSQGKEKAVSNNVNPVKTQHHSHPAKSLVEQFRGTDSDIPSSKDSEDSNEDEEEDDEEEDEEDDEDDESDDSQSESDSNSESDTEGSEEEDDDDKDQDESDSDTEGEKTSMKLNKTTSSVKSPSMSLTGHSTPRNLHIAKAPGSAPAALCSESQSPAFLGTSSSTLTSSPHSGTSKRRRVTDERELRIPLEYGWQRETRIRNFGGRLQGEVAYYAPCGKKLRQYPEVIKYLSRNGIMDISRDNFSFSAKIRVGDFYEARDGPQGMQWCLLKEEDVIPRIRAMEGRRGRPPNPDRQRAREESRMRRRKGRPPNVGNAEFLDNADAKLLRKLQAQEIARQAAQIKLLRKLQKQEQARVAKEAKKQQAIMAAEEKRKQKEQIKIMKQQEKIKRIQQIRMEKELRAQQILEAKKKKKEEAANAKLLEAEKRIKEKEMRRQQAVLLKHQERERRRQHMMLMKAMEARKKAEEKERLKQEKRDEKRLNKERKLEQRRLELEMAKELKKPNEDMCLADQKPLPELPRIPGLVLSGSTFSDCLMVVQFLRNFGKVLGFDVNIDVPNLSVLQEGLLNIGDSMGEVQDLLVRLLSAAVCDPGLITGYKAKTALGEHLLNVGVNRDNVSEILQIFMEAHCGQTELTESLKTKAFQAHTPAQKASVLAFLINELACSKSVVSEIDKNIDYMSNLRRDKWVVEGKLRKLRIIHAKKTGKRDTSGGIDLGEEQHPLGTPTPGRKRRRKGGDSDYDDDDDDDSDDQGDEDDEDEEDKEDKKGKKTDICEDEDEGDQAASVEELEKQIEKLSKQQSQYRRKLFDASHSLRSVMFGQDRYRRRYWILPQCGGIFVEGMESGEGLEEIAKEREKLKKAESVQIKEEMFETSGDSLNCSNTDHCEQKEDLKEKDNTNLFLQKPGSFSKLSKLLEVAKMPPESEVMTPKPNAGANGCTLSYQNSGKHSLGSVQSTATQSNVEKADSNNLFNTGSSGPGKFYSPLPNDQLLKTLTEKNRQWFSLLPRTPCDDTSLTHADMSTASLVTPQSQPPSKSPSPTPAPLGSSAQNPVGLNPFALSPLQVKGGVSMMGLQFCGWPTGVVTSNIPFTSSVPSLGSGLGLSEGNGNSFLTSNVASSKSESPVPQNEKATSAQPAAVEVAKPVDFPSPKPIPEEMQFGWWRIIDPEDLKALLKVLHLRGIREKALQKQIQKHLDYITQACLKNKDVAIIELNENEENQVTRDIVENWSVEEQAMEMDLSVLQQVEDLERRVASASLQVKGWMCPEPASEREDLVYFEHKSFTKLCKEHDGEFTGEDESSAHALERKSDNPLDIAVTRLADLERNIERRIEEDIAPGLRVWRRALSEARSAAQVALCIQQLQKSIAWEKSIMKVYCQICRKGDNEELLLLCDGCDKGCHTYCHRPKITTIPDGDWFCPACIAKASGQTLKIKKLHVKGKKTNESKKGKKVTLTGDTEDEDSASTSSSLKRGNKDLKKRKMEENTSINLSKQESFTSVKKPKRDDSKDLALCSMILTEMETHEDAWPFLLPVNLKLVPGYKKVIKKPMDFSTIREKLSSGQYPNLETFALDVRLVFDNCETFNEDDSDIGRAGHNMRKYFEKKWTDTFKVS
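Protein-peptide AlphaScreen: BAZ2B 50 nM, b-H3K14Ac 50 nM, 1x PBS pH 7.4 + 0.01% Tween-20. Preincubation 30 min RT; cpd 30 min RT (top 110 uM); beads 20 min RT, light-protected.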
TDP1 inh = inhibitors of human tyrosyl-DNA phosphodiesterase TDP1; Q9NUW8; recombinant TDP1, AlphaScreen DNA substrate cleavage; AID 485290; Potency, µM (highest dose often 130 µM), for inactives: top-dose activity change, negative = inhibition, usual class: inhibitors; actives 0.28% (n = 350,000); further: potency means the concentration at half of the fitted maximal effect; on the % scale 0 is the no-effect control and ±100 the full control effect; nearly all actives have a fitted effect of over 40% in size
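Here, a 5' biotin and 3' phosphotyrosine-FITC DNA oligonucleotide reports Tdp1 activity: intact substrate bridges AlphaScreen beads, while cleavage leaves a 3' phosphate and drops signal. All incubations at room temperature.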
CtBP-E1A blk = blocks the CtBP interaction with E1A; AlphaScreen GST-E1A/His-CtBP binding, 1536-well; stronger effect = lower value; activity change, % (no concentration beside the values); actives 0.49% (n = 340,000); in the data active means activity change below about -65%; inconclusive means mostly about -30% to -63%; further: on the % scale 0 is the no-effect control and ±100 the full control effect
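In 5 uL wells, 23 nL compound meets equimolar GST-E1A and His-CtBP (5X stock 125 nM each) for 2 h, 37 °C. Beads (5X, 50 ug/mL) then 1 h, 37 °C, dark.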
The depositor's hits bear a star; ? = inconclusive; · = not tested or not shown; [ ] = dose if it differs, or a comment. Shown are actives, neighbours in structure and some others; about 5.3% of the full set was active somewhere. Unless noted, the call rests on the fitted dose curve; in most records, active means well fitted inhibition curve with a large enough effect; inconclusive means small, poorly fitted or top-dose-only effect; inactive means no such curve, though single readings can be large or run the other way.

SMILES	Six1-Eya2 blk	HP1b chromo inh	JMJD2A Tudor inh	BAZ2B block	TDP1 inh	CtBP-E1A blk
CC1(C)CC(=O)C2=C(C1)NC(=S)C(C#N)C21CCCCC1 (stereo not drawn)	-4.4	?	7.94µM*	?	4.3%	-1.9
O=S(=O)(O)c1cc(O)c2c(O)c(N=Nc3cc(Cl)ccc3O)c(S(=O)(=O)O)cc2c1	-74.7*	20µM*	10µM*	11.2µM*	·	-94.7*
Cc1coc2c1C(=O)C(=O)c1c-2ccc2c(C)cccc12	?	?	35.5µM*	35.5µM*	5.9%	?
CC(/C=C1\SC(=S)N(c2ccc(C(=O)O)cc2)C1=O)=C\c1ccccc1	22.1	?	44.7µM*	22.4µM*	-6.5%	·
CCN(c1ccc(OC)cc1)S(=O)(=O)c1ccc2[nH]c(=O)ccc2c1	·	27.3%	?	-18.1%	-1.3%	·
Cc1cc(NC(=O)CSc2nnc(-c3ccncc3)n2N)ccc1Br	2.3	14.8%	79.4µM*	11.2%	4.2%	-2.0
Cc1ccc(NS(=O)(=O)c2cccc(F)c2)cc1C	·	·	-1.4%	·	-0.3%	·
COCc1cc(N2CCCCC2)nc(-c2ccccc2)n1	9.7	18.1%	20µM*	50.4%	-2.6%	15.7
COc1ccc(OC)c(CNC(=O)CN2CC(C)Sc3ccccc32)c1 (stereo not drawn)	·	1.8%[57 µM]	?	?	8.9%	·
Clc1ccccc1CN1CCSCC1	-0.8	?	25.1µM*	?	·	7.5
Cc1ccc2c(c1)cc(C(=O)Nc1ccc(F)cc1F)n2C	·	58.0%	-2.0%	-24.1%	3.6%	·
OCCN(Cc1ccccc1)Cc1ccc(C(F)(F)F)cc1	6.5	15.8µM*	7.94µM*	?	1.4%	6.1
O=C(CSc1oc(-c2ccco2)nc1S(=O)(=O)c1ccc(Br)cc1)c1ccccc1	·	6.1%	-31.1%	-13.6%	8.8%	·
O=C(COC(=O)c1ccc2ncsc2c1)Nc1ncc(Cl)cc1Cl	-10.8	-18.8%	?	50.1µM*	·	-5.6
Cc1nc(C(Cl)(Cl)Cl)nc2[nH]ccc(=O)c12	-8.8	-9.9%	11.2µM*	-29.6%	-0.6%	0.0
Cc1ccc(CNC(=O)c2ccc3nc(SCc4ccc(F)cc4)[nH]c3c2)cc1	·	?	7.94µM*	39.8µM*	-3.9%	·
CCCCCCSc1nnc2[nH]c(=O)cc(N)n12	-14.8	17.8%	-34.6%	1.3%	2.6%	-11.6
CCCCC[C@H](O)/C=C/C1=C(C/C=C\CCCC(=O)O)C(=O)CC1	·	·	·	·	7.3%	·
CN(C(=S)NC(=O)C1CC1)c1ccc(O)cc1	2.4	-38.6%	89.1µM*	-2.2%	1.6%	-1.7
CN1CCC(N(C)CC(=O)Nc2ccccc2N2CCOCC2)CC1	-2.5	?	8.91µM*	56.2µM*	1.1%	4.1
O=C1/C(=C\c2cccc(O)c2O)SC(=S)N1Cc1ccccc1	?	?	12.6µM*	20µM*	·	?
C#Cc1ccc([C@@H]2C=C(C(=O)OCC=C)O[C@H](OCCCCO)C2)cc1	-3.5	30.2%	-33.8%	50.1µM*	-1.3%	2.5
C=Cc1ccc(Cn2c(=O)n(-c3cccc(Cl)c3)c(=O)c3c4c(sc32)CN(C(C)=O)CC4)cc1	·	21.5%	-15.6%	-26.0%	6.8%	·
Nn1c(Cc2cccc3ccccc23)nnc1SC1CCOC1=O (stereo not drawn)	6.2	36.7%	89.1µM*	-37.1%	-7.1%	4.5
c1ccc(-c2ccccc2OCCN2CCCC2)cc1	-4.5	?	22.4µM*	56.2µM*	4.9%	-5.1
COC(=O)C1(CC(C)C)C=C2C(=C(C)C(=O)C2C)CN1 (stereo not drawn)	·	·	·	·	-13.5%	·
COc1ccc(N2CCN(C(=O)c3cc(S(=O)(=O)N4CCC(C)CC4)cn3C)CC2)cc1	·	3.9%[57 µM]	?	?	5.3%	·

From PubChem BioAssay
